Assay results reported in PubChem BioAssay (Tox21).
“And” between values parts separate entries of the source, which are not always exact repeats. Identical values can stand only once. Results filed as inconclusive are left out. Entries that show only a call come without a potency. More than one record can exist for a structure, and the calls need not agree. The source made the active and inactive calls. Unless noted, calls come from the whole dose curve; as a rule, active = well fitted curve in the direction sought with a large enough effect in the repeat runs; inconclusive = weak or mixed curves; inactive = no such curve, though single readings can be large; an effect the other way counts as inactive or inconclusive.

Key:
[1] = qHTS assay to identify small molecule antagonists of the glucocorticoid receptor (GR) signaling pathway - cell viability counter screen (AID 720693); note: nearly all actives have a fitted effect of over 55% in size
[2] = qHTS assay for identifying genotoxic compounds that show differential cytotoxicity against isogenic chicken DT40 cell lines with known DNA damage response pathways - wild type cell line (AID 743012); note: nearly all actives have a fitted effect of over 60% in size; note: potency is the fitted concentration of half-maximal effect
Outline: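 CellTiter-Glo luminescence readout of viability in wild type DT40 cells after 40 h compound exposure at 37 C/5% CO2; 300 cells/well; reagent incubated 30 min at room temperature before reading.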

[3] = qHTS assay for identifying genotoxic compounds that show differential cytotoxicity against isogenic chicken DT40 cell lines with known DNA damage response pathways - Rev3 mutant cell line (AID 743014); note: nearly all actives have a fitted effect of over 55% in size; note: potency is the fitted concentration of half-maximal effect
[4] = qHTS assay for identifying genotoxic compounds that show differential cytotoxicity against isogenic chicken DT40 cell lines with known DNA damage response pathways - Rad54/Ku70 mutant cell line (AID 743015); note: nearly all actives have a fitted effect of over 60% in size; note: potency is the fitted concentration of half-maximal effect
[5] = qHTS assay to identify small molecule antagonists of the androgen receptor (AR) signaling pathway - cell viability counter screen (AID 743033; note: nearly all actives have a fitted effect of over 45% in size)
[6] = qHTS assay to identify small molecule antagonists of the androgen receptor (AR) signaling pathway using the MDA cell line - cell viability counter screen (AID 743041; note: nearly all actives have a fitted effect of over 45% in size)
Outline: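 Cytotoxicity counter screen: MDA-kb2 AR-luc cells, compound + R1881, 16 h, 37C, 0% CO2; CellTiter-Fluor added at 15.5 h, fluorescence read after 30 min.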

[7] = qHTS assay to identify small molecule antagonists of the thyroid receptor (TR) signaling pathway - cell viability counter screen (AID 743064); note: nearly all actives have a fitted effect of over 50% in size; note: potency is the fitted concentration of half-maximal effect
Outline: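 Viability of T3-stimulated (1 nM final) GH3.TRE-Luc cells is measured by CellTiter-Fluor fluorescence after 23.5 h compound exposure at 37 °C plus 30 min reagent incubation.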

[8] = qHTS assay to identify small molecule antagonists of the thyroid receptor (TR) signaling pathway (AID 743065); note: nearly all actives have a fitted effect of over 55% in size; note: potency is the fitted concentration of half-maximal effect
Outline: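 GH3.TRE-Luc rat pituitary cells (two TREs driving luciferase) were dosed with compound, then stimulated with 1 nM T3 (final) for 23.5 h at 37 C. ONE-Glo luminescence was the read-out, with CellTiter-Fluor fluorescence as the cytotoxicity counter-screen.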

[9] = test system: thyroid hormone receptor (rat, GH3 cells); assay: qHTS assay to identify small molecule agonists of the thyroid receptor (TR) signaling pathway (AID 743066; calls by dose curve)
[10] = target: Estrogen receptor (Homo sapiens) (UniProt P03372); assay: qHTS assay to identify small molecule antagonists of the estrogen receptor alpha (ER-alpha) signaling pathway (AID 743069; active = well fitted curve in the direction sought with a large enough effect in the signal ratio in the repeat runs, not every such curve was filed as active; the % refers to the signal ratio)
Sequence of Estrogen receptor (Homo sapiens) (P03372 whole entry, looked up): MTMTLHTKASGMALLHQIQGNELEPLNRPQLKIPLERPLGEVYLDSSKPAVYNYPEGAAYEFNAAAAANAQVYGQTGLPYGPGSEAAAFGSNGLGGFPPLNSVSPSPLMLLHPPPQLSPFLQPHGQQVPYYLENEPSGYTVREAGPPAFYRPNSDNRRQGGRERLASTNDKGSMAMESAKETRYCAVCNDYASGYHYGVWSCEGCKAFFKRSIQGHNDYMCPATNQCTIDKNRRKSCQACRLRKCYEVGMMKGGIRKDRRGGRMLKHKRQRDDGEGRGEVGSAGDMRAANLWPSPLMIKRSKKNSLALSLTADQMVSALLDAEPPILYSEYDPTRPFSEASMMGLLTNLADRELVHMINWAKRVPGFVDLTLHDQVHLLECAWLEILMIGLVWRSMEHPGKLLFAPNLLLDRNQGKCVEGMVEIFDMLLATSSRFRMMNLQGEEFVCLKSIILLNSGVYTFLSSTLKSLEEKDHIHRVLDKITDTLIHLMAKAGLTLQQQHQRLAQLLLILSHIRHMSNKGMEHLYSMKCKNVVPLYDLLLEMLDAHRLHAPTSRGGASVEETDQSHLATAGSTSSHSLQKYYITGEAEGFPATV
Outline: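 Beta-lactamase FRET fluorescence is read after 2 hr at room temperature with LiveBLAzer B/G substrate. Before that, ER-alpha-bla HEK293 cells sit 4 hr after plating, then receive compound plus 17beta-estradiol and incubate 18 hr at 37C.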

[11] = qHTS assay to identify small molecule antagonists of the estrogen receptor alpha (ER-alpha) signaling pathway - cell viability counter screen (AID 743074; calls by dose curve;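 note: HEK293 cells carrying ER-alpha-UAS-bla reporter stimulated with 17beta-estradiol; nearly all actives have a fitted effect of over 45% in size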)
[12] = target: Estrogen receptor (Homo sapiens) (UniProt P03372); assay: qHTS assay to identify small molecule agonists of the estrogen receptor alpha (ER-alpha) signaling pathway (AID 743075; calls by dose curve;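 note: HEK293 GripTite cells with ER-alpha and UAS-driven beta-lactamase reporter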)
[13] = target: Estrogen receptor (Homo sapiens) (UniProt P03372); assay: qHTS assay to identify small molecule agonists of the estrogen receptor alpha (ER-alpha) signaling pathway using the BG1 cell line (AID 743079); note: nearly all actives have a fitted effect of over 20% in size
[14] = qHTS assay to identify small molecule antagonists of the estrogen receptor alpha (ER-alpha) signaling pathway using the BG1 cell line (AID 743080; calls by dose curve;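 note: BG1 cells stimulated with 17beta-estradiol alongside compound; nearly all actives have a fitted effect of over 25% in size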; note: potency is the fitted concentration of half-maximal effect)
Outline: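 Endogenous full-length ER-alpha in BG1-Luc-4E2 cells drives a stably integrated 4×ERE luciferase gene; compounds were tested against 17beta-estradiol over 21.5 h, with luminescence and multiplexed viability fluorescence recorded.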

[15] = qHTS assay to identify small molecule antagonists of the estrogen receptor alpha (ER-alpha) signaling pathway using the BG1 cell line - cell viability counter screen (AID 743081);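 note: compound given together with 17beta-estradiol as the ER stimulus; nearly all actives have a fitted effect of over 45% in size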; note: potency is the fitted concentration of half-maximal effect
Aromatase (Homo sapiens) = Aromatase (Homo sapiens) (UniProt P11511); assay: qHTS assay to identify aromatase inhibitors (AID 743083); note: series mostly up to about 70 µM; nearly all actives have a fitted effect of over 55% in size
Sequence of Aromatase (Homo sapiens) (P11511 whole entry, looked up): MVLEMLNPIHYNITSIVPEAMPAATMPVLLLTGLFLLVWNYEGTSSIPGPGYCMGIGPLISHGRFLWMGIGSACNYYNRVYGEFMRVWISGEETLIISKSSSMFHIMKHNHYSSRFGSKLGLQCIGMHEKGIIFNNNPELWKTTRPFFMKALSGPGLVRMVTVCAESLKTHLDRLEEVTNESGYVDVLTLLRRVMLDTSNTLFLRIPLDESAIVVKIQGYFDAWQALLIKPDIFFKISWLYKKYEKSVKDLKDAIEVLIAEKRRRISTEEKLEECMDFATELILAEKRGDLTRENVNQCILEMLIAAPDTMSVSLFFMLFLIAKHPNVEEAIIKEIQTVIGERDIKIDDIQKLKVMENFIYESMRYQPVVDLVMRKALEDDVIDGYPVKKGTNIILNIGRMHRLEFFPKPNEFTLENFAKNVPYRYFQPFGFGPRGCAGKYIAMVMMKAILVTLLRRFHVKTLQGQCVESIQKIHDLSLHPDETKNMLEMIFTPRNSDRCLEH

[16] = target: Androgen receptor (Homo sapiens) (UniProt P10275); assay: qHTS assay to identify small molecule antagonists of the androgen receptor (AR) signaling pathway (AID 743035; active = well fitted inhibition curve with a large enough effect in the signal ratio in the repeat runs, not every such curve was filed as active; the % refers to the signal ratio)
Sequence of Androgen receptor (Homo sapiens) (P10275 whole entry, looked up): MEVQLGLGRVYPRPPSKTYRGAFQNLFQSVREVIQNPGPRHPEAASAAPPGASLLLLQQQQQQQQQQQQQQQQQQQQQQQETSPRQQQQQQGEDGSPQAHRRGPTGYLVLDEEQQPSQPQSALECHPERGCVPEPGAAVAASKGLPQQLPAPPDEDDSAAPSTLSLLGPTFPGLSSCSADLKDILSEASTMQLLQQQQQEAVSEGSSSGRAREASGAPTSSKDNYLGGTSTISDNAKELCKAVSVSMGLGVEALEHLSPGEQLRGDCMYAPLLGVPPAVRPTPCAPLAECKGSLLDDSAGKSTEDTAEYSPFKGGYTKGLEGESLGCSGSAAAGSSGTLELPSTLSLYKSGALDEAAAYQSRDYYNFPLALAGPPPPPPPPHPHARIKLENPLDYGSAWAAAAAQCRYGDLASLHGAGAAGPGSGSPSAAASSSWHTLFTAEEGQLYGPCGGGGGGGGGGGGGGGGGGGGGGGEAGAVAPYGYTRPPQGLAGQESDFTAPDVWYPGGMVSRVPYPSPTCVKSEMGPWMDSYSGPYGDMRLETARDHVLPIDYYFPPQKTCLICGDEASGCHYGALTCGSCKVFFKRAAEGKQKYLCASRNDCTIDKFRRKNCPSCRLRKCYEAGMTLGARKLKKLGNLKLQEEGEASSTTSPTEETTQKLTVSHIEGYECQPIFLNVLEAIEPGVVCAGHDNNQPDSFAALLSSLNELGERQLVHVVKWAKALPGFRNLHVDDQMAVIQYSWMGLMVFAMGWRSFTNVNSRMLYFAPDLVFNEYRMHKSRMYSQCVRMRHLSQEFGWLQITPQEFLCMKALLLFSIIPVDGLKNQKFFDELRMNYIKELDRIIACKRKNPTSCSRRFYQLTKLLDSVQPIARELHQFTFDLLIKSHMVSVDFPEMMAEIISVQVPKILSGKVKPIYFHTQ
Outline: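 AR-bla HEK293 reporter cells; 4 h settle at 37C/5% CO2; compound + R1881 agonist, 16 h at 37C; LiveBLAzer B/G FRET substrate 2 h RT; fluorescence intensity read. qHTS format.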

[17] = target: Androgen receptor (Homo sapiens) (UniProt P10275); assay: qHTS assay to identify small molecule agonists of the androgen receptor (AR) signaling pathway (AID 743036; active = well fitted activation curve with a large enough effect in the signal ratio in the repeat runs, with a control signal flat, not every such curve was filed as active; the % refers to the signal ratio)
Outline: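 Screening used 2,000 AR-bla HEK293 cells per well, treated 16 h at 37C with test compounds in DMSO alongside positive and DMSO-only controls; beta-lactamase activity was then read by LiveBLAzer B/G FRET fluorescence after 2 h at room temperature.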

[18] = target: Androgen receptor (Homo sapiens) (UniProt P10275); assay: qHTS assay to identify small molecule agonists of the androgen receptor (AR) signaling pathway using the MDA cell line (AID 743040; note: nearly all actives have a fitted effect of over 20% in size)
Outline: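 Luciferase read-out, ONE-Glo, 30 min RT. Cells: MDA-kb2 AR-luc, MMTV promoter with AR and GR response elements. Compound exposure 16 h, 37C, 0% CO2, after 5 h pre-incubation. qHTS agonist mode.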

[19] = target: Androgen receptor (Homo sapiens) (UniProt P10275); assay: qHTS assay to identify small molecule antagonists of the androgen receptor (AR) signaling pathway using the MDA cell line (AID 743042; note: nearly all actives have a fitted effect of over 55% in size)
Outline: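 MDA-kb2 breast carcinoma cells carrying MMTV-luciferase (AR/GR responsive) were co-treated with compounds and the agonist R1881 for 16 h at 37C. Inhibition read as ONE-Glo luminescence; CellTiter-Fluor fluorescence measured in parallel for cytotoxicity.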

Structure (SMILES) | Potency [1] | Potency [2] | Potency [3] | Potency [4] | Potency [5] | Potency [6] | Potency [7] | Potency [8] | Potency [9] | Potency [10] | Potency [11] | Potency [12] | Potency [13] | Potency [14] | Potency [15] | Potency (Aromatase (Homo sapiens)) | Potency [16] | Potency [17] | Potency [18] | Potency [19]
O=C[C@H](O)[C@@H](O)[C@@H](O)[C@H](O)CO | inactive | inactive | inactive | inactive | inactive | inactive | inactive | inactive | inactive | inactive | inactive | inactive | inactive | inactive | inactive | inactive |  |  |  | 
OCl | inactive | inactive | inactive | inactive | inactive | inactive | inactive | inactive | inactive | inactive | inactive | inactive | inactive | inactive | inactive | inactive |  |  |  | 
CC(=O)OCC1=C(C(=O)O)N2C(=O)[C@@H](NC(=O)Cc3ccccc3)[C@H]2SC1 | inactive | inactive | inactive | inactive | inactive | inactive | inactive | inactive | inactive |  | inactive |  |  |  | inactive | inactive | inactive | inactive | inactive | inactive
COc1cc2c(cc1OC)[C@@H](Cc1cc(OC)c(OC)c(OC)c1)[N+](C)(CCCOC(=O)CC/C=C/CCC(=O)OCCC[N+]1(C)CCc3cc(OC)c(OC)cc3[C@H]1Cc1cc(OC)c(OC)c(OC)c1)CC2 (some centres undefined) | inactive | inactive | inactive | inactive | inactive | inactive |  |  |  |  | inactive |  |  |  | inactive | inactive |  |  |  | 
CC[C@@]1([C@@H]2O[C@@H]([C@H]3O[C@@](O)(CO)[C@H](C)C[C@@H]3C)C[C@@H]2C)CC[C@H]([C@]2(C)CC[C@]3(C[C@H](O)[C@@H](C)[C@@H]([C@@H](C)[C@@H](OC)[C@H](C)C(=O)O)O3)O2)O1 (stereo in doubt) | inactive | 473 nM (active) and 531 nM (active) | 376 nM (active) and 531 nM (active) | 531 nM (active) and 596 nM (active) |  |  | 596 nM (active) and 376 nM (active) | 376 nM (active) and 266 nM (active) |  |  |  | inactive | inactive |  | 18.8 µM (active) and inactive | inactive |  |  |  | 
CO/N=C(\C(=O)N[C@@H]1C(=O)N2C(C(=O)O)=C(COC(C)=O)CS[C@H]12)c1csc(N)n1 (stereo in doubt) | inactive | inactive | inactive | inactive | inactive | inactive |  |  | inactive |  | inactive |  |  |  | inactive |  |  |  |  | 
NC(N)=NCc1cccc(I)c1 | inactive | 5.96 µM (active) and 8.41 µM (active) | 8.41 µM (active) and 11.9 µM (active) | 6.68 µM (active) and 7.5 µM (active) | inactive |  | inactive |  | inactive | inactive | inactive | inactive |  | 21.1 µM (active) and 11.9 µM (active) | inactive | inactive |  |  |  | 
